Wnt act: activators of Wnt/beta-catenin signaling. hit rate 1.2% among 300,000. activation, % at 9.35 µM. AID 743398. Wnt/beta-catenin reporter cell assay, activator, plate reader; in the data active = activation above about 30%, passing the limit was not always enough
FXN GAA850 act: activators of GAA850 frataxin (FXN) promoter; HEK293 lucGAA850 FXN promoter luciferase reporter, 24 h; percent of 10 µM SAHA response; activation, % at 6 µM; hit rate 0.56% among 360,000;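 active = activation above the average of all compounds screened plus 3 SD, cutoff fixed separately per campaign, cut at about 7.5% in these data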
AHR activator: activates the human aryl hydrocarbon receptor; AHR-responsive luciferase reporter cells, luminescence; P35869; hit rate 2.5% among 320,000; activation, % at 5 µM; in the data active = activation above about 47%
Target sequence (P35869 whole entry, looked up): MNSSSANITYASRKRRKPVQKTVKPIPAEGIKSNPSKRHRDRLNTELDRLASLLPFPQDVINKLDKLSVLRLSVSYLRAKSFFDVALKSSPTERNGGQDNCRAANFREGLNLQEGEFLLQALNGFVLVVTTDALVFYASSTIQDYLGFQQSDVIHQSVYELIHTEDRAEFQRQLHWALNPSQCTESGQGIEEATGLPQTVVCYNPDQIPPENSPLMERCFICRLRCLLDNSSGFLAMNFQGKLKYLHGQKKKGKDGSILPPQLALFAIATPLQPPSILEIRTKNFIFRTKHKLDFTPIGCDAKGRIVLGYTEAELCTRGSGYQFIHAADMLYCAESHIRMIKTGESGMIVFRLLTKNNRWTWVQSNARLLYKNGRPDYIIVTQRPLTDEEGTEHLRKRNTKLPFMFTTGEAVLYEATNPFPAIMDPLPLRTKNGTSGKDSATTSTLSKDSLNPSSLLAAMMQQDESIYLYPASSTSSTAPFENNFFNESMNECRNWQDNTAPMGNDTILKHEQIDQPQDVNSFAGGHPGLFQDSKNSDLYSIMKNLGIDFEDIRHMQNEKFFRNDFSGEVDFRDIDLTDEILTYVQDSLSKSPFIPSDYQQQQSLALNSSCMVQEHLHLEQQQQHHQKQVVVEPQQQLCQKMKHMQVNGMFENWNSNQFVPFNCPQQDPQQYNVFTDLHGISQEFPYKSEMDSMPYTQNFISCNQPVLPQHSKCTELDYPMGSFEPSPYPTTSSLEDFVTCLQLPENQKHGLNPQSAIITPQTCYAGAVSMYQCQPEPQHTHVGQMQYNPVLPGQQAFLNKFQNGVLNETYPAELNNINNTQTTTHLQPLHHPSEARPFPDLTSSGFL
MITF TRPM1 HTS: MITF TRPM1 promoter activation in melanoma cells. SK-MEL-5 TRPM1-promoter luciferase, 24 h; % of positive control, neutral wells = 0. activation, % at 12.5 µM. hit rate 0.75% among 300,000;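 active = mean activation of at least 80% with every replicate also reaching 80%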
esBAF inh: blocks esBAF chromatin remodeling in mouse ES cells; Bmi1-luciferase knock-in reporter, 24 h; 100% = twice the neutral-well signal; reporter increase, % at 12.5 µM; hit rate 2% among 350,000; AID 602393; in the data active = activation above about 40%;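 note: a rise in the Bmi1 reporter signal indicates esBAF inhibition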
Of the large screens only hits and unclear results are named; the others gave an inactive call. An excerpt weighted towards active compounds, which were near 4.2% of everything screened.

Cn1c(=O)cc(SCC(=O)Nc2ccccn2)c2ccccc21	AHR activator 62 (no result: FXN GAA850 act, MITF TRPM1 HTS, esBAF inh)
COc1ccc(NC(=O)C23CCC(C)(C(=O)O2)C3(C)C)cc1 (stereo not given)	none (no result: Wnt act)
Cc1cccc(C=Nc2ccccc2C(N)=O)c1	esBAF inh inconclusive
Cc1ccc(S(=O)(=O)N(C)C[C@H]2Oc3ccc(NC(=O)Nc4cccc5ccccc45)cc3C(=O)N([C@@H](C)CO)C[C@@H]2C)cc1	none (no result: Wnt act, FXN GAA850 act, AHR activator, MITF TRPM1 HTS)
CCOc1ccc(CN(C)C(=O)c2cc3ccccc3o2)cc1OC	none
CO[C@H]1CN(C)C(=O)c2cc(NC(=O)NC3CCCCC3)ccc2OC[C@@H](C)N(C(C)=O)C[C@H]1C	none (no result: Wnt act, FXN GAA850 act, AHR activator, MITF TRPM1 HTS)
CN1CCN(c2ccc(NC(=O)COc3ccccc3[N+](=O)[O-])cc2)CC1	none (no result: esBAF inh)
COC(=O)[C@H]1C[C@@]2(O)CN(S(=O)(=O)c3ccc(C)cc3)C[C@@]2(OC(=O)NC2CC2)C[C@H]1C(=O)OC	none (no result: AHR activator, MITF TRPM1 HTS)
N#Cc1ccsc1NC(=O)c1ccc2ncsc2c1	esBAF inh 71 (no result: AHR activator, MITF TRPM1 HTS)
CC1CCCN(C(=O)c2sc3cc([N+](=O)[O-])ccc3c2Cl)C1 (stereo not given)	esBAF inh 46 (no result: Wnt act)
CCNC(=O)COC(=O)c1ccc(-c2nc3ccccc3s2)s1	none (no result: esBAF inh)
O=C(C[C@H]1CC[C@H]2[C@@H](COC[C@H](O)CN2Cc2cccc(C(F)(F)F)c2)O1)NCc1ccc(Cl)cc1	none (no result: Wnt act, FXN GAA850 act, AHR activator, MITF TRPM1 HTS)
C[n+]1c2n(c3ccccc31)N=C(c1ccc(Cl)cc1)CS2	AHR activator 64 (no result: Wnt act, MITF TRPM1 HTS)
O=c1[nH]c(/C(Cl)=C/c2cc(Cl)ccc2O)nc2cc(Cl)ccc12	none (no result: esBAF inh)
COc1ccc(C2CC(=O)c3cc(OC)ccc3O2)cc1 (stereo not given)	esBAF inh 52 (no result: AHR activator)
COc1ccc(C2CC(c3ccncc3)=NN2c2ccc(S(N)(=O)=O)cc2)cc1 (stereo not given)	esBAF inh 83 (no result: AHR activator)
COc1ccc(Nc2nc(N)nc(COc3ccc(OC)cc3)n2)cc1	AHR activator 60 (no result: Wnt act)
Cc1ccnc(NC(=O)CSc2cc(=O)n(C)c3ccccc23)c1	none (no result: Wnt act)
Cn1cccc1C(=O)OCc1cc(Cl)cc2c1OCOC2	Wnt act 72.7
CCOC(=O)N/N=C\C=C\c1ccco1	none (no result: esBAF inh)
Cc1ccc(Nc2ncc3c(n2)CC(C)(C)CC3=O)cc1	MITF TRPM1 HTS 91 (no result: esBAF inh)
CNC[C@H]1OCCCC[C@H](C)Oc2ccc(NC(=O)Nc3ccccc3)cc2C(=O)N([C@@H](C)CO)C[C@@H]1C	none (no result: Wnt act, FXN GAA850 act, AHR activator, MITF TRPM1 HTS)
O=C(/C=C/c1ccccc1)Nc1cccc(C(=O)NCCc2ccccc2)c1	MITF TRPM1 HTS inconclusive, esBAF inh 62.0 (no result: AHR activator)
c1nc(Nc2ccc(N3CCOCC3)cc2)c2ccsc2n1	none
Fc1ccc(-c2noc(-c3ccc4c(c3)CCO4)n2)cc1	AHR activator 62 (no result: MITF TRPM1 HTS)
CC(=O)Nc1nc(-c2cccs2)cs1	none
O=C(C[C@H]1C[C@@H]2c3cc(NC(=O)c4ccc5c(c4)OCO5)ccc3O[C@@H]2[C@@H](CO)O1)NCc1ccc(Oc2ccccc2)cc1	none (no result: Wnt act, FXN GAA850 act, AHR activator, MITF TRPM1 HTS)
OCCNc1c2ccccc2nc2c(F)c(F)c(F)c(F)c12	Wnt act 251 (no result: esBAF inh)
COc1cccc2cc(-c3nc4ccccc4o3)c(=O)oc12	Wnt act 42
Cc1noc(C)c1NC(=O)Nc1cccc2c1O[C@@H](CN(C)C(=O)Nc1ccccc1)[C@@H](C)CN([C@H](C)CO)C2=O	none (no result: Wnt act, FXN GAA850 act, AHR activator, MITF TRPM1 HTS)
CC(=O)c1c(C)[nH]c(C(=O)OCc2ccccc2)c1C	esBAF inh 39.9
COc1ccc(NC(=O)C#Cc2ccccc2)cc1OC	none (no result: MITF TRPM1 HTS)
Cc1nc(NC(=S)Nc2ccccc2)sc1C	Wnt act 79.7 (no result: esBAF inh)
O=C(NCCCc1ccccc1)c1cccc(NC(=O)c2ccccc2)c1	none (no result: AHR activator)
O=C(O)c1ccc(Cl)cc1Nc1nc2cc(Cl)ccc2o1	AHR activator 58.6 (no result: MITF TRPM1 HTS)
Cc1ccc(Cc2c(-c3cccc(Cl)c3)nc3ccc(Br)cn23)cc1	Wnt act 39.8, esBAF inh inconclusive (no result: FXN GAA850 act, AHR activator, MITF TRPM1 HTS)
O=C(NCCC1CCCC1)c1cccs1	esBAF inh 50 (no result: MITF TRPM1 HTS)
COc1ccc(S(=O)(=O)N(C)C[C@@H]2Oc3c(NS(C)(=O)=O)cccc3C(=O)N([C@@H](C)CO)C[C@@H]2C)cc1	none (no result: Wnt act, FXN GAA850 act, AHR activator, MITF TRPM1 HTS)
Cc1cc(Cl)n2c(nc3ccccc32)c1C#N	none (no result: AHR activator, esBAF inh)
Cc1ccc(O)c(-c2cc3ccccc3[nH]2)c1	Wnt act 36.7, AHR activator 49.4
O=C(NCc1ccc(Cl)cc1)C1CCCN(c2cnccn2)C1 (stereo not given)	AHR activator 78
CCOC(=O)c1cnc(SCCc2ccccc2)nc1N	Wnt act 37, MITF TRPM1 HTS 95, esBAF inh 42
O=c1c2ccccc2[nH]c(=S)n1CCCn1ccnc1	AHR activator 68

Compound activity as filed in PubChem.
